# Laboratory results: PubChem BioAssay AID504329 (Southern Research Specialized Biocontainment Screening …, 2011)
# Screen size: about 340,000 compounds; about 1,000 (0.29%) were called active. Rule as the data show it: inconclusive = inhibition above about 27% without an active follow-up result; inactive = below that. Not all results are given here. Entries with a potency or affinity are not part of this list.
# Assay: H1N1 influenza NS1A inhibitors, functional cell based assay (AID 504329)
# Conditions: percent inhibition, at 12.5 µM, hits give high values
row,Compound,inhibition
1,COC(=O)c1ccccc1S(=O)(=O)N(CCCN1CCOCC1)Cc1cccs1,18.3% (inactive)
2,COc1cccc(C2C(C#N)=C(N)N(N(C)C)C3=C2C(=O)CCC3)c1 (stereo unspecified),-18.6% (inactive)
3,Cc1ccc(NCc2nc3ccccc3n2C)cc1,3.76% (inactive)
4,Cn1c(CNc2ccccc2)nc2ccccc21,-15.8% (inactive)
5,Cc1cc([N+](=O)[O-])nn1CC(=O)N/N=C/c1ccccc1O,13.7% (inactive)
6,O=C(Cn1cnc([N+](=O)[O-])n1)N/N=C/c1ccc2ccccc2c1,-2.51% (inactive)
7,O=C(Cn1cnc([N+](=O)[O-])n1)N/N=C/c1cccc(Cl)c1,-19.4% (inactive)
8,Cc1ccccc1/C=N/NC(=O)Cn1cnc([N+](=O)[O-])n1,0.54% (inactive)
9,O=C(Cn1cnc([N+](=O)[O-])n1)N/N=C/c1cccc2ccccc12,5.61% (inactive)
10,COc1ccccc1/C=N/NC(=O)Cn1cnc([N+](=O)[O-])n1,2.27% (inactive)
11,O=C(CCCn1cnc([N+](=O)[O-])n1)Nc1cc(Cl)ccc1O,-2.62% (inactive)
12,Cc1cc([N+](=O)[O-])nn1Cc1ccc(C(=O)N/N=C/c2ccc(O)cc2O)cc1,2.59% (inactive)
13,CCN(CC)S(=O)(=O)c1ccc(Cl)c(NC(=O)COc2ccc3c(C)cc(=O)oc3c2)c1,15.6% (inactive)
14,CC(=O)c1cccc(NC(=O)CSc2ccc(-c3sc(C)nc3C)nn2)c1,-5.12% (inactive)
15,Cc1ccccc1NC(=O)/C(C#N)=C/c1ccc[nH]1,-10.5% (inactive)
16,COC(=O)c1ccc(N2CCN(C)CC2)c(NC(=O)COc2ccccc2)c1,4.25% (inactive)
17,COc1ccc(-c2noc(Cn3cc(S(=O)(=O)N4CCCC4)ccc3=O)n2)cc1,-10.2% (inactive)
18,Cc1ccc(/C=N/n2c(-c3ccc(Cl)cc3)n[nH]c2=S)o1,2.1% (inactive)
19,Cc1cc(OCC(=O)N2CCC(C(=O)O)CC2)c2c3c(c(=O)oc2c1)CCC3,-2.02% (inactive)
20,O=C(c1c(F)cccc1F)N1CCN(c2cccc(C(F)(F)F)c2)CC1,-9.64% (inactive)
21,Nc1nc(-c2ccccc2)c(-c2ccccc2)s1,4.73% (inactive)

row,Compound,inhibition
1,Nc1nc(-c2ccccc2)c(N=Nc2cccnc2)s1,18% (inactive)
2,Nc1nc(-c2ccccc2)c(N=Nc2ccc(Cl)cc2)s1,11.4% (inactive)
3,Nc1ccc(N=Nc2ccccc2Cl)c(N)n1,26.8% (inactive)
4,C=C(C)COc1ccc(-c2[nH]ncc2-c2ccc(OC)cc2)c(O)c1,9.07% (inactive)
5,CC(=O)c1sc(NC(=O)C2CCCN2S(=O)(=O)c2ccccc2F)nc1C (stereo unspecified),-3.2% (inactive)
6,COc1cc(C)ccc1OCCCOc1c(Cl)cccc1Cl,-6.86% (inactive)
7,CN(C)/N=C/C=C1\CC/C(=C\c2ccc(Br)cc2)C1=O,5.12% (inactive)
8,CC(C)c1ccc(/C=C2\CC/C(=C\C=N\N(C)C)C2=O)cc1,2.58% (inactive)
9,O=C(Nc1sc2c(c1C(=O)N1CCOCC1)CCCCC2)c1cccnc1,1.63% (inactive)
10,COc1cccc(/C=N/NC(=O)Cn2ccnc2C)c1,-3.78% (inactive)
11,Cc1nccn1CC(=O)N/N=C/c1c[nH]c2ccccc12,-1.01% (inactive)
12,Cc1nccn1CC(=O)N/N=C/c1cccc(O)c1,-4.69% (inactive)
13,Cc1nccn1CC(=O)N/N=C/c1cccs1,-26.6% (inactive)
14,COc1ccc(/C=N/N=C2/NC(=O)C(c3ccccc3)(c3ccccc3)S2)cc1,9.74% (inactive)
15,Cc1cccc(OCc2nnc(SCC(=O)Nc3cccc(C(=O)N4CCOCC4)c3)n2C)c1,-2.72% (inactive)
16,CN(CC(=O)Nc1ccccc1Br)C(=O)COc1cccc2c1OC(C)(C)C2,-2.61% (inactive)
17,Cc1cc(OCC(=O)N(C)C2CCCCC2)ccc1Cl,1.86% (inactive)
18,COc1ccc(C2CC(c3cccs3)=NN2C(=O)CSc2nc(=O)n3ccccc3n2)cc1 (stereo unspecified),-0.56% (inactive)
19,Cc1ccc(NC(=O)CN2C(=O)CN=C(c3ccccc3)c3cc(Cl)ccc32)cc1,24.3% (inactive)
20,CN(C)c1ccc(NC(=O)CN2C(=O)CN=C(c3ccccc3)c3ccccc32)cc1,-10.1% (inactive)
21,c1ccc(CNc2nc(-c3ccccn3)nc3ccccc23)cc1,24.8% (inactive)

row,Compound,inhibition
1,CCC(C)Nc1nc(-c2cccc(OC)c2O)nc2ccccc12 (stereo unspecified),4.38% (inactive)
2,CCCN(CCC)c1nc(-c2ccccn2)nc2ccccc12,10.6% (inactive)
3,c1ccc(N2CCN(c3nc(-c4ccccn4)nc4ccccc34)CC2)cc1,18.4% (inactive)
4,CN1CCN(c2nc(-c3ccccn3)nc3ccccc23)CC1,10.9% (inactive)
5,Oc1ccccc1-c1nc(NCc2ccco2)c2ccccc2n1,-19.2% (inactive)
6,C/C(=N\Nc1nc(-c2ccccn2)nc2ccccc12)c1ccc(F)cc1,0.16% (inactive)
7,c1ccc(CCNc2nc(-c3ccccn3)nc3ccccc23)cc1,21% (inactive)
8,Cc1noc(C)c1C(=O)OCC(=O)Nc1ccc(N2CCOCC2)cc1,5.46% (inactive)
9,O=C(Nc1ccc(OC(F)F)cc1)c1cc(S(=O)(=O)N2CCOCC2)ccc1N1CCCC1,-1.31% (inactive)
10,Cc1[nH]c2ccccc2c1C(=O)CNc1nccs1,-1.86% (inactive)
11,Cc1cccc(-c2nc(C#N)c(N3CCCCC3)o2)c1,3.65% (inactive)
12,COc1ccc(C2(OC)Oc3cc(OC)ccc3C(=O)C2(O)OC)cc1 (stereo unspecified),-14.3% (inactive)
13,COC(=O)c1ccccc1NC(=O)C1CCN(S(C)(=O)=O)CC1,-15.6% (inactive)
14,CCCCCN(C(=O)CCC(=O)OCC(=O)c1cccc(OC)c1)c1c(N)n(CCCC)c(=O)[nH]c1=O,-2.41% (inactive)
15,OCCNCCO,-1.33% (inactive)
16,O=C(O)CCNc1ccc(NCCC(=O)O)c2c1C(=O)c1ccccc1C2=O,22.7% (inactive)
17,O=C(O)c1ccccc1NCCO,-4.36% (inactive)
18,O=C1c2cccc(NCCNCCO)c2C(=O)c2cccc(NCCNCCO)c21,28% (inactive)
19,Cc1ccc(C2/C(=C(\O)c3c(C)nc4ccccn34)C(=O)C(=O)N2CCN(C)C)o1 (stereo unspecified),-13.9% (inactive)
